Rows were chosen to be rich in hits. Some 6.7% of all compounds tested hit in one or more screens of this group.
Pf Dd2 inh – blocks growth of Plasmodium falciparum Dd2 parasites; AID 1159554; 94,000 tested, 2.3% active; activity change, % at 10 µM; P. falciparum Dd2 growth, SYBR Green, 72 h; stronger effect = lower value; in the data active = activity change below about -80%; inconclusive = no clear call, values can overlap the other calls
T cruzi growth-1 – blocks T. cruzi growth in NIH3T3 culture; inhibition, % at 8.34 µM; AID 624255; 77,000 tested, 5.9% active; T. cruzi beta-gal in NIH3T3, GalScreen luminescence, 90 h;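 active = mean inhibition above about 93%, with at least 55% of replicates each passing it, limit read from the data, passing the limit was not always enough; inconclusive = only one of those two conditions holds; inactive = neither condition holds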
C diff growth – inhibitors of Clostridium difficile growth; Clostridium difficile clinical isolate growth, OD600, 24 h; stronger effect = lower value; growth activity, negative = inhibition, % at 16 µg/mL (by protocol); 86,000 tested, 0.25% active;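 active = mean growth activity at or below -80% and every replicate also at or below -80%; inconclusive = mean at or below -80% but some replicate above -80%; inactive = mean growth activity above -80%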;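 also: 0% = DMSO wells and -100% = levofloxacin 16 µg/mL wells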
T cruzi growth-2 – Trypanosoma cruzi proliferation inhibition | inhibition, % at 8.35 µM | 5,600 tested, 72% active | T. cruzi beta-gal in NIH3T3, GalScreen luminescence, 90 h | shares compounds with T cruzi growth-1;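 active = mean replicate inhibition above about 95% and at least 55% of replicates individually reaching it, limit read from the data; inconclusive = only one of the two criteria is met; inactive = neither criterion is met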
T cruzi growth-3 – blocks T. cruzi growth in NIH3T3 host cells. shares compounds with T cruzi growth-1. T. cruzi beta-gal in NIH3T3, GalScreen luminescence, 90 h. inhibition, % at 2.09 µM. 5,600 tested, 21% active. AID 651740;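 active = mean inhibition above about 95%, with at least 55% of replicates also reaching it, limit read from the data; inconclusive = meets just one of the two conditions; inactive = meets neither condition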;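 also: plate controls were neutral control median for no effect and positive control median for full effect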
3T3 cytotox – cytotoxicity in mouse NIH/3T3 fibroblasts; shares compounds with T cruzi growth-1; NIH/3T3 viability, CellTiter-Glo ATP luminescence, 90 h; cytotoxicity (signal decrease), % at 8.35 µM; 5,600 tested, 14% active; AID 651742;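 active = mean signal decrease across replicates above about 35% based on untreated-well scatter, with enough replicates individually passing, limit read from the data; inconclusive = no rule stated though some were filed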;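 also: 0% = median of neutral control wells and 100% = median of positive control wells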
3T3 cytotox 2 – cytotoxicity in mouse NIH/3T3 fibroblasts. inhibition, % at 24.9 µM. 5,600 tested, 56% active. shares compounds with T cruzi growth-1. NIH/3T3 viability, CellTiter-Glo ATP luminescence, 90 h;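 active = mean loss of cell viability signal at or above a set limit, and enough replicates individually reaching it; inconclusive = meets only the mean limit or only the replicate share; inactive = meets neither condition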;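 also: 0% = median of neutral control wells and 100% = median of positive control wells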
* = called active by the depositor; ? = inconclusive; nt = no result shown.

SMILES	Pf Dd2 inh	T cruzi growth-1	C diff growth	T cruzi growth-2	T cruzi growth-3	3T3 cytotox	3T3 cytotox 2
COc1ccc(C(=O)Nc2ccc3c(c2)OC[C@@H](C)N(C(=O)C2CC2)C[C@@H](C)[C@H](OC)CN(C)C3=O)cc1	nt	52	nt	nt	nt	nt	nt
COc1ccc2c3c([nH]c2c1)[C@@H](CO)N(C(=O)c1ccccc1)CC31CN(C(=O)NC(C)C)C1	36	nt	-3	nt	nt	nt	nt
COc1ccc2c3c(n(C)c2c1)[C@H](CO)N(Cc1ccccc1Cl)CC31CCN(C(=O)CN(C)C)CC1	?	nt	-3	nt	nt	nt	nt
Cc1noc(C)c1NC(=O)Nc1cccc2c1O[C@@H](CN(C)C(=O)Nc1ccc(F)cc1)[C@H](C)CN([C@@H](C)CO)C2=O	16	-44	2	nt	nt	nt	nt
CN1[C@H](C(=O)NCc2ccccc2F)[C@@H](CO)[C@@H]2Cn3c(ccc(C4=CCCC4)c3=O)[C@@H]21	nt	58	-2	nt	nt	nt	nt
OC[C@@H]1Nc2ccc(C3=CCCCC3)cc2[C@@H]2[C@H]1CCN2Cc1nccs1	-78	nt	-1	nt	nt	nt	nt
COc1ccc2c3c([nH]c2c1)[C@H](CO)N(C(=O)Nc1ccccc1F)CC31CCN(C(=O)C2CC2)CC1	-63	nt	-2	nt	nt	nt	nt
C/C=C/c1ccc2c(c1)O[C@H](CN(C)Cc1ccc(C(=O)O)cc1)[C@H](C)CN([C@@H](C)CO)S2(=O)=O	0	nt	-4	nt	nt	nt	nt
C[C@H]1CN([C@@H](C)CO)C(=O)Cc2cc(NC(=O)Cc3ccccc3)ccc2O[C@@H]1CN(C)Cc1ccc(C(F)(F)F)cc1	-27	120*	6	112*	92	-5	98*
C[C@@H]1CCCCO[C@H](CN(C)C(=O)Nc2ccc(F)cc2)[C@H](C)CN([C@@H](C)CO)C(=O)c2cc(NC(=O)Nc3ccc(F)cc3)ccc2O1	-52	nt	nt	nt	nt	nt	nt
N#Cc1ccc(-c2ccc([C@H]3[C@H](CO)N4CCCCN(S(=O)(=O)c5ccccc5)C[C@@H]34)cc2)cc1	-36	116*	20	108*	55	51*	88*
CCCc1cn(CC[C@H]2CC[C@@H](NC(=O)C3CCC3)[C@@H](CO)O2)nn1	0	nt	1	nt	nt	nt	nt
C[C@H]1CN([C@@H](C)CO)C(=O)c2cc(C#Cc3ccccc3F)cnc2O[C@@H]1CN(C)S(=O)(=O)c1ccccc1F	-44	115*	-11	111*	76	26	43*
O=C(C[C@H]1CC[C@H]2[C@@H](COC[C@@H](O)CN2Cc2cccc(-c3ccncc3)c2)O1)N1CCCCC1	-18	109*	nt	59	-13	-23	-5
CC(=O)N1CCCCN2[C@H](CO)[C@@H](c3ccc(C#Cc4ccccc4F)cc3)[C@H]2C1	-24	103*	-6	75	44	46*	104*
C[C@H](C(=O)N(C)C[C@H]1OCc2ccccc2-c2c(n(C)c3ccccc23)C(=O)N([C@H](C)CO)C[C@@H]1C)c1ccccc1	-51	nt	26	nt	nt	nt	nt
Cc1ccc(S(=O)(=O)N(C)C[C@@H]2Oc3cc(-c4cccc(F)c4)ccc3S(=O)(=O)N([C@H](C)CO)C[C@H]2C)cc1	-58	104*	8	92	78	69*	47*
CC(=O)N[C@H]1CC[C@H](CC(=O)NCc2ccc(Cl)cc2)O[C@@H]1CO	2	-15	0	nt	nt	nt	nt
Cc1ccc(S(=O)(=O)Nc2ccc3c(c2)C(=O)N([C@@H](C)CO)C[C@H](C)[C@H](CN(C)Cc2ccc(C(=O)Nc4ccccc4N)cc2)O3)cc1	-72	81	-6	nt	nt	nt	nt
C[C@@H]1CCCCO[C@@H](CN(C)C(=O)C2CCCCC2)[C@H](C)CN([C@H](C)CO)C(=O)c2cc(NC(=O)Nc3ccc(F)cc3)ccc2O1	-49	90	-2	nt	nt	nt	nt
Cc1ccccc1-c1ccc2c(c1)O[C@@H](CN(C)C(=O)Nc1ccc(C(F)(F)F)cc1)[C@@H](C)CN([C@@H](C)CO)S2(=O)=O	-75	92	20	nt	nt	nt	nt
Cc1ccccc1S(=O)(=O)N1CCCCN2[C@H](CO)[C@@H](c3ccc(-c4cncnc4)cc3)[C@@H]2C1	-20	94	-1	nt	nt	nt	nt
Cc1noc(C)c1NC(=O)N(C)C[C@@H]1OCCCC[C@H](C)Oc2ccc(NC(=O)Cc3ccccc3)cc2C(=O)N([C@@H](C)CO)C[C@H]1C	2	16	-1	nt	nt	nt	nt
CC(C)CC#Cc1ccc2c(c1)O[C@@H](CN(C)S(C)(=O)=O)[C@H](C)CN([C@H](C)CO)S2(=O)=O	-53	-17	nt	nt	nt	nt	nt

Compound activity (PubChem BioAssay)
